From PubChem BioAssay
The list is not random: actives were taken first. Their share in the collection is about 3.8%.
NTR1 ag – activates human neurotensin receptor 1; hit rate 0.17% among 330,000; activation, % at 20 µM; NTR1-U2OS beta-arrestin-GFP spot imaging, agonist mode;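 active = activation at or above 40% of the spot to cytoplasm intensity ratio, with at least 20 cells analyzed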;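 note: 0% = DMSO without peptide and 100% = 100 nM NTR1 peptide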
Target sequence (P30989 whole entry, looked up): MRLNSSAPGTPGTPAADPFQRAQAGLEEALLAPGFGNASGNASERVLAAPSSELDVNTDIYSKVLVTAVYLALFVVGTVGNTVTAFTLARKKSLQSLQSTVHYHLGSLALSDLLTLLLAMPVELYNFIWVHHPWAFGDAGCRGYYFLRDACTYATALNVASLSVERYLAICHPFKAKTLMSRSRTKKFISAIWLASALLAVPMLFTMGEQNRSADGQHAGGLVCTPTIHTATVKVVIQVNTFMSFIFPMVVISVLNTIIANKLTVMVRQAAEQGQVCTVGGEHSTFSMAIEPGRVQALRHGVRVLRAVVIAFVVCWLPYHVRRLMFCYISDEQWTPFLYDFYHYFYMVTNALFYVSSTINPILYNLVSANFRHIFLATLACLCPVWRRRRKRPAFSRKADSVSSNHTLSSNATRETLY
Mdm2 MdmX PPI – inhibitors of human Mdm2/MdmX interaction; SaOS-2 split-luciferase Mdm2/MdmX complementation, luminescence; inhibition, % at 8 µM; hit rate 3% among 330,000; AID 485346;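 active = inhibition of at least 50% at 8 µM in the primary screen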
Jurkat NFkB inh – inhibitors of the PMA/ionomycin-induced NF-kB reporter in Jurkat cells; PMA/ionomycin-induced NF-kB luciferase reporter, luminescence; inhibition, % at 4 µM; hit rate 0.53% among 330,000; in the data active = inhibition above about 50%
Beta cell apopt – beta cell apoptosis inhibition; hit rate 0.8% among 300,000; INS-1E cytokine-induced death, ATP luminescence, 48 h; percent of positive-control rescue, neutral wells zero; protection from apoptosis, % (no concentration beside the values);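 active = Every replicate reaches about 75%, or at least half do and their mean reaches it too, limit read from the data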;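 note: 0% = cytokine-treated negative control wells and 100% = positive control rescue; higher means more ATP so stronger rescue from cytokine killing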
697 NFkB inh – lowers PMA/ionomycin-induced NF-kB signal in 697 B cells. inhibition, % at 4 µM. hit rate 0.33% among 330,000. 697 B-cell NF-kB luciferase reporter, 16 h; in the data active = inhibition above about 35%
Bfl-1 A1 inh – inhibitors of the anti-apoptotic protein A1, read as caspase activation; MEF A1-2A-BIM cells, Caspase-Glo 3/7 luminescence, 3 h; percent of clofoctol response, vehicle zero; caspase activation, % (no concentration beside the values); hit rate 0.066% among 330,000;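 active = over half of replicate activation scores above 10%, or exactly half above 10 with the replicate mean above 10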
Jurkat NFkB conf – inhibitors of the PMA/ionomycin-induced NF-kB reporter in Jurkat cells, retest. hit rate 27% among 2,700. shares compounds with Jurkat NFkB inh. inhibition, % at 4 µM. Jurkat NF-kB luciferase, 16 h;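 active = inhibition reaching about 45% at 4 µM in either replicate, limit read from the data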;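 note: plate controls were PMA/ionomycin stimulated DMSO wells for no effect and unstimulated DMSO wells for full effect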
Active calls of the source: *; nt = not tested or not shown.

SMILES	NTR1 ag	Mdm2 MdmX PPI	Jurkat NFkB inh	Beta cell apopt	697 NFkB inh	Bfl-1 A1 inh	others
COc1ccc(CN2CCN(C(=O)COc3ccc4ccccc4c3)CC2)c(OC)c1	0	9	1	-2	1	-1
C=CCN(CC=C)Cc1c[nH]c2ccccc12	0	12	13	107*	-12	1
O=C(COc1ccc(Br)cc1)N1CCN(Cc2c[nH]c3ccccc23)CC1	0	21	21	106*	-24	0
COc1cc(/C=C/[N+](=O)[O-])ccc1OC(=O)c1cccnc1	35	15	5	12	5	8.0*
CN1CCN(c2ccc(NC(=O)Oc3ccccc3)cc2)CC1	-1	11	-1	-1	3	0
O=C(c1ccccc1)C(CN1CCCC1)c1ccccc1 (stereo not given)	nt	nt	nt	92*	nt	0
COc1cc(OC)c(OC)cc1CNCCc1ccc2c(c1)OCO2	0	12	11	nt	10	0
CCOC(=O)C(O)(c1ccc(NC(=O)c2ccc(Cl)c(Cl)c2)cc1)C(F)(F)F (stereo not given)	6	20	5	6	8	0
Cc1ccc(N2C(=O)NC(=O)/C(=C\C=C\c3ccco3)C2=O)cc1C	nt	nt	nt	97*	nt	3
COc1cc(CN2CCN(c3cc(C)ccc3C)CC2)ccc1O	0	31	-4	108*	-23	4
CCCCn1c(=O)c(C(=O)Nc2ccccc2)c(O)c2ccccc21	6	4	-23	22	-27	-1
COC(=O)c1ccccc1OP1(=O)COc2ccccc2OC1	3	3	-1	2	14	-1
COc1ccc(/C=N\N=C(N)N)cc1	-1	-21	51*	-1	4	0	Jurkat NFkB conf=16
CSc1ccc(CN2CCN(C(=O)COc3cccc(C)c3)CC2)cc1	-2	8	6	1	-12	1
Nc1ccccc1N=Cc1c(O)n(CCC2=CCCCC2)c(=O)[nH]c1=O	4	24	0	97*	-6	0
O=C(COc1ccc2ccccc2c1)N1CCN(Cc2c[nH]c3ccccc23)CC1	-1	22	0	102*	-35	1
CN1CCN(c2ccc([N+](=O)[O-])c3no[n+]([O-])c23)CC1	nt	nt	nt	107*	nt	3
O=P(Oc1ccccc1)(Oc1ccccc1)N1CCN(c2ccc(F)cc2)CC1	8	30	-1	78*	-10	0
CN1CCN(c2ccc(S(C)(=O)=O)cc2[N+](=O)[O-])CC1	2	-16	-2	-3	-6	1
O=c1[nH]c(=S)n(-c2ccccc2)c(O)c1/C=N/N1CCOCC1	-1	-3	-1	-3	2	0
O=C(N/N=C/c1c(O)n(CCC2=CCCCC2)c(=O)[nH]c1=O)c1ccccc1	-1	10	3	8	-1	0
NC(N)=N/N=C/c1ccc(N2CCOCC2)cc1	0	39	49	-1	8	1
CCCCCCn1c(=O)c(C(=O)Nc2ncccc2C)c(O)c2ccccc21	0	5	-15	82*	-28	2
Cc1nn(CC(C)C)c(Cl)c1C(=O)O	-1	-13	-1	-6	11	0
Nc1c2c(nc3sc4c(c13)CCCC4)CCCCC2	7	-189	-174	4	-224	1	Jurkat NFkB conf=-94
SMILES	NTR1 ag	Mdm2 MdmX PPI	Jurkat NFkB inh	Beta cell apopt	697 NFkB inh	Bfl-1 A1 inh	others
CCOC(=O)C(=CNc1ccc(C(O)(C(=O)OCC)C(F)(F)F)cc1C)C(=O)OCC (stereo not given)	2	-2	-9	97*	-4	0
O=C(NCc1cccnc1)Nc1ccc([N+](=O)[O-])cc1	1	12	9	81*	-10	1
CC12CC3CC(C)(C1)CC(N)(C3)C2	3	-27	8	-10	18	1
Cc1ccc(N2C(=O)NC(=O)/C(=C\C=C\c3ccco3)C2=O)cc1	-1	1	-2	40	1	3
CC(C)N1CCC2(CC1)NC(CO)(CO)CO2	-2	18	5	-2	12	1
CCCCCn1c(=O)c(C(=O)NC(C)c2ccccc2)c(O)c2ccccc21 (stereo not given)	2	32	-13	109*	16	1
